# PMC7862700, “An all-to-all approach to the identification of sequence-specific readers for epigenetic DNA modifications on cytosine”
# How the values were obtained:
# Test in all cases: DAPPL (digital affinity profiling via proximity ligation, sequencing); 10 mM Tris-HCl pH 7.5, 50 mM NaCl, 1 mM DTT, 4% glycerol, room temperature, 30 min; GST-TFs on glutathione beads, 16-mer random dsDNA library, 0.1% formaldehyde crosslink after washing; high values mean tight binding
# FEV = target: T1, FEV (Homo sapiens, UniProt Q99581 1-238); details: protein: recombinant; tags: N-terminal GST; dsDNA, one strand shown
# T1 sequence: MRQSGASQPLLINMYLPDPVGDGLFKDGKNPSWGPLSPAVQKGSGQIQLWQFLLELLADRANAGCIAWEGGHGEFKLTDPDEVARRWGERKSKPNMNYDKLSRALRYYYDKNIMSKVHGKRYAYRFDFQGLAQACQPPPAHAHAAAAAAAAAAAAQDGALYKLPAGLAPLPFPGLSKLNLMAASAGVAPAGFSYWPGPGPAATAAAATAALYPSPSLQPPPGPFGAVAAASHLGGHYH
# Method in brief: (§1)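 Yeast served to express human transcription factors as GST fusions, which were then captured on glutathione beads and labelled with DNA barcodes. Pooled with a tag-only sample, they were incubated with 200 nmole of a 16-mer random double-stranded DNA library for 30 min at room temperature in Tris/NaCl/DTT/glycerol buffer, washed, crosslinked with 0.1% formaldehyde, ligated by proximity, amplified by PCR and sequenced. Dividing each hexamer's read frequency for a factor by its frequency for the tag-only sample gives the binding signal.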
# ETV5 = ETV5 (Homo sapiens, UniProt P41161 1-510); details: protein: recombinant; tags: N-terminal GST; dsDNA, one strand shown
# Method in brief: as §1
# HSF1 = HSF1 (Homo sapiens, UniProt Q00613 1-529); details: protein: recombinant; tags: N-terminal GST; chain copies: 3; dsDNA, one strand shown
# Method in brief: as §1
# SPIC = target: T2, SPIC (Homo sapiens, UniProt Q8N5J4 1-248); details: protein: recombinant; tags: N-terminal GST; dsDNA, one strand shown
# T2 sequence: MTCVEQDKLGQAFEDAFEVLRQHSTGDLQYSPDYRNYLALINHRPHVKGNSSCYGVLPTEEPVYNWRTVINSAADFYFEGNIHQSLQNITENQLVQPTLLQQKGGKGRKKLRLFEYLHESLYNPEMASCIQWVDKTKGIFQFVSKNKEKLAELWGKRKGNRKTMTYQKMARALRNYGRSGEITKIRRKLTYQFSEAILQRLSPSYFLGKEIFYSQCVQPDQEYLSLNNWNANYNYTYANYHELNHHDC
# Method in brief: as §1
# ELF4 = ELF4 (Homo sapiens, UniProt Q99607 1-663); details: protein: recombinant; tags: N-terminal GST; dsDNA, one strand shown
# Method in brief: as §1
# ELK4 = target: T3, ELK4 (Homo sapiens, UniProt P28324-2 1-405); details: protein: recombinant; tags: N-terminal GST; dsDNA, one strand shown
# T3 sequence: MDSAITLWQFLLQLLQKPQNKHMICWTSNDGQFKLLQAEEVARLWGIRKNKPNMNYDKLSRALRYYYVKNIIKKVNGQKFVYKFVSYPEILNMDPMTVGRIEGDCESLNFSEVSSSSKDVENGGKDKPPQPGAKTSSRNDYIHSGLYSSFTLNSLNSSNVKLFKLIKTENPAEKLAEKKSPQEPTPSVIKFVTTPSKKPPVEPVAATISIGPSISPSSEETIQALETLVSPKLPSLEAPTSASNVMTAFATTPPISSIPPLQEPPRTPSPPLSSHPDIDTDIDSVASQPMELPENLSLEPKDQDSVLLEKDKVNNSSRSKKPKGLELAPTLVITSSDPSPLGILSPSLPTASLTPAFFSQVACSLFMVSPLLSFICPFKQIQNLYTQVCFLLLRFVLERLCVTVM
# Method in brief: as §1
# ETV2 = target: T4, ETV2 (Homo sapiens, UniProt O00321 1-342); details: protein: recombinant; tags: N-terminal GST; dsDNA, one strand shown
# T4 sequence: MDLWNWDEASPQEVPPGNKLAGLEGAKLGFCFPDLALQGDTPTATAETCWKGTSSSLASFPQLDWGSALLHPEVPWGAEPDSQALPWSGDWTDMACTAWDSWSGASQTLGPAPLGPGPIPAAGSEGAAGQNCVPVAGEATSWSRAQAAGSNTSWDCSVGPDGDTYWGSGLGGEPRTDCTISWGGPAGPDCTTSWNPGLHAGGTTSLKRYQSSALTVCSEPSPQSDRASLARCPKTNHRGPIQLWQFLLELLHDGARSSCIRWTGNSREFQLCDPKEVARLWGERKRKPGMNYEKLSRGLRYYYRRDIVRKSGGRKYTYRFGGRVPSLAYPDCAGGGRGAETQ
# Method in brief: as §1
# ELF3 = target: T5, ELF3 (Homo sapiens, UniProt P78545 1-371); details: protein: recombinant; tags: N-terminal GST; dsDNA, one strand shown
# T5 sequence: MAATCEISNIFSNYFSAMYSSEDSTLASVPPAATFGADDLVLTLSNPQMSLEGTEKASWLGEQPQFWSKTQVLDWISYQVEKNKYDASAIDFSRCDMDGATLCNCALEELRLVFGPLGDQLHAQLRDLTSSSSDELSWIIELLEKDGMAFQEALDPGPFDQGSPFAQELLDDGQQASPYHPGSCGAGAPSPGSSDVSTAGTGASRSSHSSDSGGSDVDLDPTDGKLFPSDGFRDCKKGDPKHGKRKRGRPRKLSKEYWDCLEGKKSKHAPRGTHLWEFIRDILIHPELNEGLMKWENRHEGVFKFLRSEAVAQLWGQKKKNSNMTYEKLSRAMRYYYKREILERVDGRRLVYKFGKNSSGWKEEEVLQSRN
# Method in brief: as §1
# CRX = CRX (Homo sapiens, UniProt O43186 1-299); details: protein: recombinant; tags: N-terminal GST; dsDNA, one strand shown
# Method in brief: as §1
# ETV1 = ETV1 (Homo sapiens, UniProt P50549 1-477); details: protein: recombinant; tags: N-terminal GST; dsDNA, one strand shown
# Method in brief: as §1
# ERF = target: T6, ERF (Homo sapiens, UniProt P50548 1-548); details: protein: recombinant; tags: N-terminal GST; dsDNA, one strand shown
# T6 sequence: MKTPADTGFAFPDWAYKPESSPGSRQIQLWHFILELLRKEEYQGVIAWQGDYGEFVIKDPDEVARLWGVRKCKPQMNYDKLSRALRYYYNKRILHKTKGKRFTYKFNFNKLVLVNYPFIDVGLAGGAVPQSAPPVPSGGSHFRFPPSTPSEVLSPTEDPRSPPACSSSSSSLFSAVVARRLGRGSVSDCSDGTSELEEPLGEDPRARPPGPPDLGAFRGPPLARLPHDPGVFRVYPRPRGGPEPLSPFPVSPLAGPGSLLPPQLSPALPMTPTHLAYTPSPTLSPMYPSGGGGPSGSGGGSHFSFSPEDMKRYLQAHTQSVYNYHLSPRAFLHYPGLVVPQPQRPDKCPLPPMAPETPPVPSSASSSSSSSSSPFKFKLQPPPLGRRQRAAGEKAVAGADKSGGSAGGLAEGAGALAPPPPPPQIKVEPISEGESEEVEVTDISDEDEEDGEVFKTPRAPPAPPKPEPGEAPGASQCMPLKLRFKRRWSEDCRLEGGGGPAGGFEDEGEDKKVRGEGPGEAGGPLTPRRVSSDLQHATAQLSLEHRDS
# Method in brief: as §1
# ETV3L = target: T7, ETV3L (Homo sapiens, UniProt Q6ZN32 1-361); details: protein: recombinant; tags: N-terminal GST; dsDNA, one strand shown
# T7 sequence: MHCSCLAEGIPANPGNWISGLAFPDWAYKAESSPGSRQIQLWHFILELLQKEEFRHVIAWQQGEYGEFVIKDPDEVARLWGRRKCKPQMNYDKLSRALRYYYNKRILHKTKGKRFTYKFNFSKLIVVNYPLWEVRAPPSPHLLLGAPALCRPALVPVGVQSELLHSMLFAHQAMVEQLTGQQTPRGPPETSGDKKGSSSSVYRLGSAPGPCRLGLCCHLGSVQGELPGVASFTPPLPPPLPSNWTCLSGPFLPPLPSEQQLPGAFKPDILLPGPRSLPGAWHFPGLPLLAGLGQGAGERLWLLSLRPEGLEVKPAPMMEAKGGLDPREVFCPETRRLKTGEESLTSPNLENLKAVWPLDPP
# Method in brief: as §1
# ETS2 = target: T8, ETS2 (Homo sapiens, UniProt P15036 1-469); details: protein: recombinant; tags: N-terminal GST; dsDNA, one strand shown
# T8 sequence: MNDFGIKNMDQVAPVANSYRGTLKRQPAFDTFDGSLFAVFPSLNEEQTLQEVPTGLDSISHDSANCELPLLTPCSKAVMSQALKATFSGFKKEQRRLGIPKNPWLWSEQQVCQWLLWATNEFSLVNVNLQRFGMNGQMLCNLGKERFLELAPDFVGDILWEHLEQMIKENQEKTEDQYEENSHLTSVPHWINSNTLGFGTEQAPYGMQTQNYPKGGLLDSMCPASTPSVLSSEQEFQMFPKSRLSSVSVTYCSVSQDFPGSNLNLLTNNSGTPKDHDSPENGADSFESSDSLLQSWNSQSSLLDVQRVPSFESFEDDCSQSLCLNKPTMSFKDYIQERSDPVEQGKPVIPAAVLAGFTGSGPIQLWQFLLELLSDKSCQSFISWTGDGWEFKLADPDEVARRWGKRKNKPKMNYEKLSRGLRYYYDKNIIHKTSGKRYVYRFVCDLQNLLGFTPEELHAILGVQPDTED
# Method in brief: as §1
# SPDEF = target: T9, SPDEF (Homo sapiens, UniProt O95238 1-335); details: protein: recombinant; tags: N-terminal GST; dsDNA, one strand shown
# T9 sequence: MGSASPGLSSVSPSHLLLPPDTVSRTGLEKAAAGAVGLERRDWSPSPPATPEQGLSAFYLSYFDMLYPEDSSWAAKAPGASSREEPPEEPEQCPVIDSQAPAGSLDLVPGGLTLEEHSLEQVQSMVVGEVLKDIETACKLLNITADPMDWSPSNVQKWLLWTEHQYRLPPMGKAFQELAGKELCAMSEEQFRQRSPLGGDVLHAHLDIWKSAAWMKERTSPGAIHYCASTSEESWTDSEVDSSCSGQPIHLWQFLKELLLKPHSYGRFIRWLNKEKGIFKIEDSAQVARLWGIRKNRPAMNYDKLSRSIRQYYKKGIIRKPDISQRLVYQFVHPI
# Method in brief: as §1
# ETV7 = target: T10, ETV7 (Homo sapiens, UniProt Q9Y603 1-341); details: protein: recombinant; tags: N-terminal GST; dsDNA, one strand shown
# T10 sequence: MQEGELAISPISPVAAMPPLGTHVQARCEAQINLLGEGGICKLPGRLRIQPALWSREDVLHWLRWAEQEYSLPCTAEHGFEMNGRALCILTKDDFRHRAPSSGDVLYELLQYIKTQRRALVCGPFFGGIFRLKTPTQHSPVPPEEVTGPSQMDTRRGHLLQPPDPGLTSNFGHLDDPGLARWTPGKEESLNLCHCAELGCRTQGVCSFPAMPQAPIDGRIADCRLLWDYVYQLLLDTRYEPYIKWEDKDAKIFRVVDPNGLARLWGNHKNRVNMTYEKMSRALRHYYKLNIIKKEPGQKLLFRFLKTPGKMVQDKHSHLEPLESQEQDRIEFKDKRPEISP
# Method in brief: as §1
# ELF5 = target: T11, ELF5 (Homo sapiens, UniProt Q9UKW6-2 1-255); details: protein: recombinant; tags: N-terminal GST; dsDNA, one strand shown
# T11 sequence: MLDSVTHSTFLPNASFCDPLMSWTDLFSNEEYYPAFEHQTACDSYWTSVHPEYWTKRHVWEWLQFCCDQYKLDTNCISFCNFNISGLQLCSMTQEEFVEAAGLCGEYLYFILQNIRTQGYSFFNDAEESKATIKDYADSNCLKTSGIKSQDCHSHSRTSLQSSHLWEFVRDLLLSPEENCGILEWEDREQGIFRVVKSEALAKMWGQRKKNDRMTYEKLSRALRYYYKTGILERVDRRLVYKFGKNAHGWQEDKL
# Method in brief: as §1
# ETV3 = target: T12, ETV3 (Homo sapiens, UniProt P41162-2 1-143); details: protein: recombinant; tags: N-terminal GST; dsDNA, one strand shown
# T12 sequence: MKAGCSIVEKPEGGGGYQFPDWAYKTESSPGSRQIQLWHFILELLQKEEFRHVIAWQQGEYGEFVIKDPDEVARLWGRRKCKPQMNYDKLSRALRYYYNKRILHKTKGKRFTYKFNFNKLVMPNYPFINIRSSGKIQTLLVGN
# Method in brief: as §1
# ETV6 = ETV6 (Homo sapiens, UniProt P41212 1-452); details: protein: recombinant; tags: N-terminal GST; dsDNA, one strand shown
# Method in brief: as §1
# Chain of ETV6 (P41212 whole entry): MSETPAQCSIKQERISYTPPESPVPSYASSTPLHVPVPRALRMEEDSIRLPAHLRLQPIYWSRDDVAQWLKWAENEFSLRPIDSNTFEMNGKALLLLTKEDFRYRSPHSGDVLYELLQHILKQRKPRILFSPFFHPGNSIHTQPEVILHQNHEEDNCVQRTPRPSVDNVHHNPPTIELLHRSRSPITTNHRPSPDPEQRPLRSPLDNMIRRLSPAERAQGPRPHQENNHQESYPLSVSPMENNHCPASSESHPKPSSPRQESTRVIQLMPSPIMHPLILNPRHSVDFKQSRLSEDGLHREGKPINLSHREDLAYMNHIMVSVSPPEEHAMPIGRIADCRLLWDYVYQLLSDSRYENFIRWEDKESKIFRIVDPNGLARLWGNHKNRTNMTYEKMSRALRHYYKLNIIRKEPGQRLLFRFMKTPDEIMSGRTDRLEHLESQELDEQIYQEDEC
# Chain of ETV5 (P41161 whole entry): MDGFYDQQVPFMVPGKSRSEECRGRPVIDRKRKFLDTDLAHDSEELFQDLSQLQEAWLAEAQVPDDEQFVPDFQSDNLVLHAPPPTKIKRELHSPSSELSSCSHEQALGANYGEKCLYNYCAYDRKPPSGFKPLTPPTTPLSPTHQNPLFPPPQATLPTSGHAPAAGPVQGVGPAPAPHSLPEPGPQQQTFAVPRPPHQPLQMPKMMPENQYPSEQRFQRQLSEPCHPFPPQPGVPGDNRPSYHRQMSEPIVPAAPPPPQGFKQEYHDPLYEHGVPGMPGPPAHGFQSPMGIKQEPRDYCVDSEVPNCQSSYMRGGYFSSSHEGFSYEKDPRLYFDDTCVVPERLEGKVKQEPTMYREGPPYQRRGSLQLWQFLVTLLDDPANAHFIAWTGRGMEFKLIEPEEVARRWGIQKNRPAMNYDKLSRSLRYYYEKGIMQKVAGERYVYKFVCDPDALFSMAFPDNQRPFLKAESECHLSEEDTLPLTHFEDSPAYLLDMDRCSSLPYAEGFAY
# Chain of ELF4 (Q99607 whole entry): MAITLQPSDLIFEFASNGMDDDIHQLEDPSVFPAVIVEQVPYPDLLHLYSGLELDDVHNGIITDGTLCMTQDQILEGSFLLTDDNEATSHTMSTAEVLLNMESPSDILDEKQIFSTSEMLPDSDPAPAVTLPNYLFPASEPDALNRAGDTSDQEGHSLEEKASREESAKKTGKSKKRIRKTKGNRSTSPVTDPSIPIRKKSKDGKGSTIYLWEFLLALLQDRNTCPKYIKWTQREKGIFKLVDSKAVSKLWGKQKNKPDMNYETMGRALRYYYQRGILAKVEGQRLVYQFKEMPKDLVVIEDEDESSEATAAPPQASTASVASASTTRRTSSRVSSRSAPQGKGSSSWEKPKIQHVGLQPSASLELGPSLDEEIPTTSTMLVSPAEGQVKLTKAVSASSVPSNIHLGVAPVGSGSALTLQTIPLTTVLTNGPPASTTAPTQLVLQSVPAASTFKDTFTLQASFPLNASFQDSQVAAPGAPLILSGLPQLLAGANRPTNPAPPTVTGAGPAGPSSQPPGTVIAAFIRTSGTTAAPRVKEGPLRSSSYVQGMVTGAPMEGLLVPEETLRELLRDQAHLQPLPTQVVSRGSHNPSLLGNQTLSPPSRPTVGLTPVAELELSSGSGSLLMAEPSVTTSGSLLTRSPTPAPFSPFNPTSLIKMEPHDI
# Chain of CRX (O43186 whole entry): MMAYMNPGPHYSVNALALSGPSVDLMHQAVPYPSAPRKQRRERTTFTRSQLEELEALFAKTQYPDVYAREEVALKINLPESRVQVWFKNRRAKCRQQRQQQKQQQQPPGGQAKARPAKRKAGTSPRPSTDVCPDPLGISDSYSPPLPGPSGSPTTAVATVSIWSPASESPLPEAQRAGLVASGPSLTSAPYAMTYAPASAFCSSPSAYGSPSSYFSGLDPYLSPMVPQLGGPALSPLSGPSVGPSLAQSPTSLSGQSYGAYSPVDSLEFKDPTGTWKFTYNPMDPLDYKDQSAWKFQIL
# Chain of ETV1 (P50549 whole entry): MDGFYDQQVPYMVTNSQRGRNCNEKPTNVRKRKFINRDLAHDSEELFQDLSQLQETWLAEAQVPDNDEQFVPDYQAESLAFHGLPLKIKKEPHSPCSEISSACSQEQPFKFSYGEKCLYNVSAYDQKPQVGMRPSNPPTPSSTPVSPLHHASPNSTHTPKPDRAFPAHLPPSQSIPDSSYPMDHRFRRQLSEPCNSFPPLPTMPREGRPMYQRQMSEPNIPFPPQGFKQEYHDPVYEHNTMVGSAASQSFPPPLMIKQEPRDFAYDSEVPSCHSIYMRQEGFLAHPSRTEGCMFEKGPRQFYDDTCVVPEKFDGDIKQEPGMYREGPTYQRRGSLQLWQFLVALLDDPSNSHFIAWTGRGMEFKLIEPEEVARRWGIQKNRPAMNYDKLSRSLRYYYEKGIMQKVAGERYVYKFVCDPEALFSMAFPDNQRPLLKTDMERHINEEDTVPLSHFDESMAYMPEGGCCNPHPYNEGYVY
# Chain of HSF1 (Q00613 whole entry): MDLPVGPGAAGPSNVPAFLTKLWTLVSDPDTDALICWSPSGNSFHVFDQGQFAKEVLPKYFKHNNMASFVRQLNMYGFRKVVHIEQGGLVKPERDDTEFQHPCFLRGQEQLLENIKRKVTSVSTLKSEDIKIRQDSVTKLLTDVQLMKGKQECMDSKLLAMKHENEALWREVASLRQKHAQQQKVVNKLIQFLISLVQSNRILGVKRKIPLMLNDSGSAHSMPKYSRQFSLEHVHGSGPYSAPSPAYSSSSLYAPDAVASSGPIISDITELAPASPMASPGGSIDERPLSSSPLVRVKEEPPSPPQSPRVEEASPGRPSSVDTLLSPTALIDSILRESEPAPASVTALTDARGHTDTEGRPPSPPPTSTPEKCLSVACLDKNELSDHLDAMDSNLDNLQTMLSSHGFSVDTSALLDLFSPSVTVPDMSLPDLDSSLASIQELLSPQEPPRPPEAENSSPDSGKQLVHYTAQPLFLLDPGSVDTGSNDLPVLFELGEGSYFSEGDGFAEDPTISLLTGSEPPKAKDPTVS
sequence,measurement,setting,value
ACCTTC,binding signal,FEV,"1.97 fold enrichment (6-mer frequency, TF over GST control)"
same,binding signal,ETV5,"1.96 fold enrichment (6-mer frequency, TF over GST control)"
same,binding signal,HSF1,"2.87 fold enrichment (6-mer frequency, TF over GST control)"
same,binding signal,SPIC,"1.66 fold enrichment (6-mer frequency, TF over GST control)"
same,binding signal,ELF4,"2.06 fold enrichment (6-mer frequency, TF over GST control)"
same,binding signal,ELK4,"2.06 fold enrichment (6-mer frequency, TF over GST control)"
same,binding signal,ETV2,"1.71 fold enrichment (6-mer frequency, TF over GST control)"
same,binding signal,ELF3,"1.95 fold enrichment (6-mer frequency, TF over GST control)"
same,binding signal,CRX,"1.88 fold enrichment (6-mer frequency, TF over GST control)"
same,binding signal,ETV1,"1.98 fold enrichment (6-mer frequency, TF over GST control)"
same,binding signal,ERF,"1.92 fold enrichment (6-mer frequency, TF over GST control)"
same,binding signal,ETV3L,"1.75 fold enrichment (6-mer frequency, TF over GST control)"
same,binding signal,ETS2,"1.89 fold enrichment (6-mer frequency, TF over GST control)"
same,binding signal,SPDEF,"2.02 fold enrichment (6-mer frequency, TF over GST control)"
same,binding signal,ETV7,"1.79 fold enrichment (6-mer frequency, TF over GST control)"
same,binding signal,ELF5,"2.19 fold enrichment (6-mer frequency, TF over GST control)"
same,binding signal,ETV3,"1.8 fold enrichment (6-mer frequency, TF over GST control)"
same,binding signal,ETV6,"1.96 fold enrichment (6-mer frequency, TF over GST control)"
